# The campaign covered roughly 360,000 compounds. About 620 (0.17%) were called active. The sample as a whole holds a higher share of actives than the screen did. Values without a mark were called inactive.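 How the source made its calls: active means inhibition above a per-campaign cutoff, the mean of all compounds plus 3 SD (cut at about 60% in these data); inactive means the rest.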
# Target: Nuclear receptor coactivator 3 (Homo sapiens) (UniProt Q9Y6Q9)
# Experiment: NCOA3 GAL4-fusion reporter inhibition – cell-based, luminescence, primary screen (AID 588352);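 further: 0% = DMSO-treated cells and 100% = gossypol-treated cells at 36 µM; higher means less SRC3-driven luciferase light from the GAL4 reporter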
# Settings: HEK293 GAL4-SRC3 luciferase reporter, at 3.6 µM, hits give high values
# Nuclear receptor coactivator 3 (Homo sapiens), sequence (Q9Y6Q9 whole entry, looked up, the tested form may be a part): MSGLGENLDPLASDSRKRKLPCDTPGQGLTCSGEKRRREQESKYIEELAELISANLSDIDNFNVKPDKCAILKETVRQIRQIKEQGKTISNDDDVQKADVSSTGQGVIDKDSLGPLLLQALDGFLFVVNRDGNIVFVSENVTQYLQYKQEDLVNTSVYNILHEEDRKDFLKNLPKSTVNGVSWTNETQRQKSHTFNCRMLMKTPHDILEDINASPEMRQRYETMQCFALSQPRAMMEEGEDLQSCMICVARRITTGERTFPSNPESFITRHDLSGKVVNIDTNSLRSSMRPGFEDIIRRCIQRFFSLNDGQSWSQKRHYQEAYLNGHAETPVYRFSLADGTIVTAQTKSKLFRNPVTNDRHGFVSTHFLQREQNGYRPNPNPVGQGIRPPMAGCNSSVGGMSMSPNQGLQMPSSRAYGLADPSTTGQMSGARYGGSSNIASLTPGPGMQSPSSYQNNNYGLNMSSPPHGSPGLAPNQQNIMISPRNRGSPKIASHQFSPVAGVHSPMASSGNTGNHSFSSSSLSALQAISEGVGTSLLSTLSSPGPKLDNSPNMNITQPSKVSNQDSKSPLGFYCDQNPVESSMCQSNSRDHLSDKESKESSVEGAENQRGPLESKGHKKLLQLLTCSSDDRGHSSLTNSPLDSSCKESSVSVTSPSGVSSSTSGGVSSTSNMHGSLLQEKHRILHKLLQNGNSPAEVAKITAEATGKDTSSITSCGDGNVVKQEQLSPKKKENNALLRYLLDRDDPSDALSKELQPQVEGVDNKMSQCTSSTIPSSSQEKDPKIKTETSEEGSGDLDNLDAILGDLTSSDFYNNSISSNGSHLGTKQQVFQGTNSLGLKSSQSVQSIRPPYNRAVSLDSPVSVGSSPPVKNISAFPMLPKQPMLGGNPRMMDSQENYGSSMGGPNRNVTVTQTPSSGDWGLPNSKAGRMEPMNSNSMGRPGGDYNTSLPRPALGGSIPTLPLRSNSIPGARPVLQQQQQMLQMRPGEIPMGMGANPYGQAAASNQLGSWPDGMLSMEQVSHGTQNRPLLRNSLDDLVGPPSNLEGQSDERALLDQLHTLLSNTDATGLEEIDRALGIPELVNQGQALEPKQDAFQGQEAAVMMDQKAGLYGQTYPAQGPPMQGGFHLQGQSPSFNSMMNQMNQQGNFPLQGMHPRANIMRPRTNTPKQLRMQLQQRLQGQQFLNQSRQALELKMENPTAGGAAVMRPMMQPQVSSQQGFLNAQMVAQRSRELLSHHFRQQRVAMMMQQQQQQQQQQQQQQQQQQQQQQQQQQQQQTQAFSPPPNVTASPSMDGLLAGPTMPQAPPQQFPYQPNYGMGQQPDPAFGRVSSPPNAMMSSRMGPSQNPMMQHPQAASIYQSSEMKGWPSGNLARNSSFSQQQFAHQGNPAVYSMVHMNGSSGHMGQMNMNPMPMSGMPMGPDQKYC
row,SMILES,inhibition
1,CC1CCCN1CCC(C(N)=O)(c1ccccc1)c1ccccc1 (stereo not given),-21.2%
2,CC12CCC(O)CC1CCC1C2CCC2(C)C(C(=O)CC(O)C(F)(F)F)CCC12 (stereo not given),15.9%
3,CNC(=S)N/N=C1\C2CN3CCN(C2)CC1(c1ccccc1)C3,8.65%
4,COC(=O)[C@@H]1C(OC(=O)c2ccccc2)CC2CCC1N2C (stereo not given in full),14.1%
5,C[C@]12CC[C@H](O)C[C@H]1CC[C@@H]1C2CC[C@]2(C)[C@@H](C3=CC(=O)OC3)[C@@H](O)C[C@]12O (stereo not given in full),63.5% (active)
6,COc1ccc2[nH]c3c(c2c1)CCN[C@H]3C,7.99%
7,COc1cccc(OC)c1C(=O)NC(=S)N1C[C@H]2C[C@H](C1)c1cccc(=O)n1C2,19.2%
8,Cn1c(C(=O)N2CCC(C(=O)N3CCC4(CC3)OCCO4)CC2)cc2sccc21,6.98%
9,c1ccc2sc(N3CCNCC3)nc2c1,-3.09%
10,CCOC(=O)C1CN(C)CCC1=O (stereo not given),21.1%
11,CCC(C)(O)C(=O)OC1C(=O)OC2CC3C(C)=CC(=O)C(O)C3(C)C3C4(O)OCC23C1C(C)C4O (stereo not given),93.7% (active)
12,CC(=O)OC1C2(CC3N4C(=O)C5(CO)SSC4(CC31O)C(=O)N5C)OC(C)C(C)(C)C2=O (stereo not given),67.7% (active)
13,NC(=O)Cn1cc(C(=O)c2ccccc2F)c2ccccc21,10.3%
14,CN(C)P(=S)(Nc1ccccc1)C(Cl)(Cl)Cl (stereo not given),6.36%
15,CN(C)CCN(CC1CCCN(Cc2ccccc2F)C1)C(=O)Cc1ccc(F)c(F)c1 (stereo not given),3.08%
16,Cc1ccc(P(=S)(c2ccc(C)o2)N2CCOCC2)o1,6.64%
17,Cc1cccc(OP(=O)(Oc2cccc(C)c2)OC(c2ccccc2)C(F)(F)F)c1 (stereo not given),-1.86%
18,Cn1c(O)c(C=Nc2ccc3c(c2)CCC3)c(=O)n(C)c1=O,-9.05%
19,OC(Cn1c2ccccc2c2ccccc21)C[n+]1ccccc1 (stereo not given),-8.77%
20,O=C(Cn1c(=O)n(CC2CS2)c2ccccc21)N1CCCCC1 (stereo not given),-25.5%
21,Fc1cccc(F)c1CN1CCN(Cc2c(F)cccc2F)CC1,28.2%
22,COc1ccccc1CN1CCN(C(=O)Cc2ccccc2)CC1,2.02%
23,COC(=O)C1=C(c2ccc(-c3ccccc3)c(F)c2)C[C@@H]2CC[C@H]1N2C(=O)NCc1ccc(F)cc1,9.01%
24,CC(c1ccccc1)(c1ccccc1)c1ccncc1,16.2%
25,COP(=O)(OC)C(NC(=O)c1ccc(C)cc1)C(Cl)(Cl)Cl (stereo not given),-4%
26,CCOc1ccc(-c2cc(C)[n+](CCN(CC)CC)c(-c3ccc(OCC)cc3)c2)cc1,78% (active)
27,C=CC12CN(C)[C@@H]3C4CO[C@H](C[C@H]41)[C@]1(C(=O)Nc4ccccc41)[C@@H]32 (stereo not given in full),4.33%
28,CCCCCCCCCCCCn1ccc(=N)cc1,76.9% (active)
29,COC1C(O)C(C)OC(OC2CCC3(C=O)C(CCC4C3CCC3(C)C(C5=CC(=O)OC5)CCC43O)C2)C1O (stereo not given),90.5% (active)
30,C[N+]1(C)CCOC(O)(c2ccc(-c3ccc(C4(O)C[N+](C)(C)CCO4)cc3)cc2)C1 (stereo not given),20.3%

# From PubChem BioAssay AID588352 (The Scripps Research Institute Molecular Screening Center, 2011)
